Experiment [1] in a line: Tanguay_ZF_120hpf_JAW_legacy: (Legacy) Oregon State University Tanguay Lab 120 Hour Post-fertilization zebrafish Assay for Jaw Malformation (AID 2283638).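 On AC50: active means more embryos with jaw malformation than DMSO controls.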 The procedure, abridged:
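Dechorionated Tropical 5D wild-type zebrafish embryos, one per well, exposed statically from 6 hpf to 120 hpf at 28C in 0.64% DMSO. Jaw malformation was scored by brightfield microscopy as present or absent. It was not scored in dead embryos.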

The nature of experiment [2]: Tanguay_ZF_120hpf_OTIC_legacy: (Legacy) Oregon State University Tanguay Lab 120 Hour Post-fertilization zebrafish Assay for Otic Vesicle Malformation (AID 2283639). The procedure, abridged:
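Wild-type zebrafish larvae, whole-embryo exposure from early stage to 120 hpf at 28C. Binary brightfield scoring of otic vesicle morphology, fitted in the positive direction against the DMSO baseline.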

A short description of experiment [3]: Tanguay_ZF_120hpf_PE_legacy: (Legacy) Oregon State University Tanguay Lab 120 Hour Post-fertilization zebrafish Assay for Pericardial Edema (AID 2283640).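 On AC50: potency for increased incidence of pericardial edema versus DMSO baseline.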 The procedure, abridged: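 Tropical 5D wild-type zebrafish embryos were statically exposed until 120 hpf at 28C, with 0.64% DMSO final. Pericardial edema was scored by brightfield as present or absent; endpoints were not scored in dead embryos.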

The nature of experiment [4]: Tanguay_ZF_120hpf_BRAI_legacy: (Legacy) Oregon State University Tanguay Lab 120 Hour Post-fertilization zebrafish Assay for Brain Malformation (AID 2283641). The method, boiled down: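 Tropical 5D wild-type zebrafish embryos exposed statically until 120 hpf at 28C, 0.64% DMSO final, sealed and dark. Brain malformation scored present/absent by brightfield at 120 hpf; dead embryos excluded. Trimethyltin chloride 5uM positive control.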

The nature of experiment [5]: Tanguay_ZF_120hpf_CFIN_legacy: (Legacy) Oregon State University Tanguay Lab 120 Hour Post-fertilization zebrafish Assay for Caudal Fin Malformation (AID 2283649). The method, boiled down:
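Dechorionated Tropical 5D wild-type embryos, one per well from 6 hpf, static exposure to 120 hpf at 28C in 0.64% DMSO. Caudal fin malformation scored by brightfield as present/absent; not scored in dead embryos.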

Experiment [6] is described as follows: Tanguay_ZF_120hpf_PIG_legacy: (Legacy) Oregon State University Tanguay Lab 120 Hour Post-fertilization zebrafish Assay for Pigmentation Malformation (AID 2283650). The method, boiled down: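 Endpoint is incidence of abnormal pigmentation at 120 hpf in dechorionated 5D zebrafish exposed singly from 6 hpf at 28C, DMSO vehicle at 0.64%. Embryos dying by 24 or 120 hpf are excluded from scoring.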

The nature of experiment [7]: Tanguay_ZF_120hpf_CIRC_legacy: (Legacy) Oregon State University Tanguay Lab 120 Hour Post-fertilization zebrafish Assay for Circulatory Malformation (AID 2283651). The method, boiled down:
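Binary circulatory-malformation call at 120 hpf via brightfield imaging, relative to DMSO controls. Embryos (5D strain, chorion removed) received static, light-shielded exposure at 28C.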

The nature of experiment [8]: Tanguay_ZF_120hpf_PFIN_legacy: (Legacy) Oregon State University Tanguay Lab 120 Hour Post-fertilization zebrafish Assay for Pectoral Fin Malformation (AID 2283648).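 Further: each larva judged yes or no for fin defect by brightfield with dead larvae skipped.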 The procedure, abridged: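 Scoring of pectoral fin malformation was binary, made at 120 hpf on larvae exposed statically from 6 hpf after enzymatic chorion removal. Activity was fitted upward relative to DMSO controls at 0.64% (vol/vol).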

Read-out in experiment [9]: kallikrein-3 (KLK3), KLK3 (gene 354)
The experiment in a line: LTEA_HepaRG_KLK3: Life Technologies and Expression Analysis (LTEA) Assay for kallikrein-3 (KLK3) using HepaRG (AID 2283652; active means hit-call score of the fitted dose curve at least 0.9, where 1 is the maximum; inactive means score below 0.9). The settings on record: mRNA level, 48 h; actives raise or lower the signal. The procedure, abridged:
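KLK3 transcript levels were measured by TaqMan qRT-PCR with normalisation to three housekeeping genes. HepaRG cultures received chemicals for 48 h at up to 100 uM (half-log, 8 points, 0.5% DMSO vehicle), fitted in both directions against DMSO.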

Experiment [10] can be described thus: Tanguay_ZF_120hpf_SOMI_legacy: (Legacy) Oregon State University Tanguay Lab 120 Hour Post-fertilization zebrafish Assay for Somite Malformation (AID 2283647). The procedure, abridged:
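Dechorionated Tropical 5D wild-type zebrafish embryos, one per well from 6 hpf, statically exposed at 28C to 120 hpf in 0.64% DMSO; somite malformation scored present/absent by brightfield; trimethyltin 5 uM positive control; dead embryos not scored.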

Each structure is given as a SMILES string. Inconclusive results are not listed. Calls of active or inactive are those of the source. How the source made its calls, unless noted: active means hit-call score of the fitted dose curve at least 0.9, where 1 is the maximum; inconclusive means response in the unintended direction; inactive means score below 0.9.

Take `CCOC(=O)COc1ccc2c(c1)CC(NCC(O)c1cccc(Cl)c1)CC2` (centres undefined): the outcome in [1], in experiment [2], in experiment [3], in experiment [4], in [5] and in [6] was inactive.
In the case of `CC(C)=CCC/C(C)=C\CO`, the compound was classed as inactive in experiment [1], in experiment [2], in [3], in experiment [4], in [5] and in [6]. For the same compound, in [7], the outcome was inactive.
Regarding `CCNc1ccccc1`, the call in [1], in experiment [2], in experiment [3], in experiment [4], in experiment [5] and in experiment [6] was inactive. The outcome in experiment [7] was inactive.
On to `O=C(OC[C@H]1O[C@@H](OC(=O)c2cc(O)c(O)c(OC(=O)c3cc(O)c(O)c(O)c3)c2)[C@H](OC(=O)c2cc(O)c(O)c(OC(=O)c3cc(O)c(O)c(O)c3)c2)[C@@H](OC(=O)c2cc(O)c(O)c(OC(=O)c3cc(O)c(O)c(O)c3)c2)[C@@H]1OC(=O)c1cc(O)c(O)c(OC(=O)c2cc(O)c(O)c(O)c2)c1)c1cc(O)c(O)c(OC(=O)c2cc(O)c(O)c(O)c2)c1`, for which the compound was classed as inactive in experiment [1], in [2], in [3], in experiment [4], in [8] and in experiment [5]. Also, the call in experiment [6] and in [7] was inactive.
For the compound `CCCC(=O)OCC`, the outcome in experiment [1], in experiment [2], in experiment [3], in experiment [4], in experiment [5] and in experiment [6] was inactive. Moreover, in experiment [7], the compound was called inactive.
On to `C[C@](N)(Cc1ccc(O)c(O)c1)C(=O)O`, for which the result in [1], in experiment [2], in experiment [3], in experiment [4], in experiment [5] and in experiment [6] was inactive. Besides, in experiment [7], the result was inactive.
For `C=CC(=C)CCC=C(C)C`, the outcome in [1], in [2], in [3], in experiment [4], in experiment [5] and in [6] was inactive. The call in [7] and in experiment [9] was inactive.
For `Cc1ccc(O)cc1`, the compound was called inactive in [1], in experiment [2], in [3], in experiment [4], in [8] and in [6]. Besides, in experiment [7], the call was inactive.
On to `O=C(NS(=O)(=O)/C=C/c1ccccc1)c1ccc(F)cc1Cl`, for which the call in experiment [1], in [2], in [3], in experiment [4], in [5] and in experiment [6] was inactive.
Consider `CCCCCCc1ccc(O)cc1O`, for which the compound was classed as inactive in experiment [1], in experiment [2], in experiment [3], in experiment [4], in experiment [8] and in [6]. The compound was called inactive in experiment [7].
As to `CC(=O)OCCC(C)C`, the outcome in experiment [1], in experiment [2], in experiment [3], in experiment [4] and in experiment [5] was inactive.
On to `O=P(OC(CCl)CCl)(OC(CCl)CCl)OC(CCl)CCl`, for which the AC50 (as a rule, the concentration giving half of the maximal activity seen) in experiment [1] is 36.3 µM (active); in [2], 34.7 µM (active); in experiment [3] it was 28.2 µM (active); in experiment [4] it was 31.7 µM (active); in experiment [5] it was 30 µM (active); in [6] it was 33.9 µM (active). Besides, the outcome in experiment [7] was inactive.
Consider `COc1ccc(-n2nc(C(F)F)cc2-c2ccc(S(C)=O)cc2)cc1` (centres undefined), for which the AC50 in experiment [1] is 46.7 µM (active); in [3], 37.7 µM (active); in experiment [4], 40.4 µM (active); in [5] it was 12.8 µM (active). Moreover, the compound was classed as inactive in experiment [2], in [6] and in experiment [7].
In the case of `COCCOc1cc2cc(C(=O)NC3CCN(C(C)C)CC3)n(CC(=O)Nc3ccc(Cl)cn3)c2cn1`, the result in experiment [1], in experiment [2], in [3], in [4], in experiment [5] and in experiment [6] was inactive. For the same compound, in experiment [7], the result was inactive.
Regarding `CCOc1cccc(-n2cc(C(=O)N3CCN(c4cc(C(=O)O)c5ccccc5c4)CC3)nc2-c2ccc(C)cc2)c1`, the outcome in experiment [1], in experiment [2], in [3], in [4], in experiment [5] and in experiment [6] was inactive.
For `O=c1n(CC2CO2)c(=O)n(CC2CO2)c(=O)n1CC1CO1` (centres undefined), the result in experiment [1], in experiment [2], in experiment [3], in experiment [4], in experiment [8] and in [5] was inactive. In addition, the compound was classed as inactive in experiment [6] and in [7].
On to `CC(C)=CCCC(C)=CC=O`, for which the result in experiment [1], in experiment [2], in experiment [3], in experiment [4], in experiment [5] and in [6] was inactive. In addition, in [7], the compound was classed as inactive.
On to `COC(=O)c1ccccc1O`, for which the call in experiment [1], in experiment [2], in experiment [3], in experiment [4], in [5] and in experiment [6] was inactive. In addition, the compound was called inactive in experiment [7].
`CN(C)c1ccc(Cc2ccc(N(C)C)cc2)cc1`: the call in [1], in [3], in experiment [4], in experiment [10], in experiment [8] and in experiment [5] was inactive. Further, the compound was classed as inactive in experiment [6] and in [7].
Consider `CCCCCCCCO`, for which the result in [1], in experiment [3], in [4], in experiment [10], in [5] and in experiment [6] was inactive.
In the case of `CCOCCOCCOCCO`, the call in [2], in experiment [3], in experiment [4], in experiment [10], in experiment [5] and in experiment [6] was inactive.
Regarding `CC1(C)C(=O)N(Br)C(=O)N1Br`, the result in experiment [1], in [3], in [4], in experiment [5], in [6] and in [7] was inactive.
In the case of `Cn1cnc([N+](=O)[O-])c1Sc1ncnc2nc[nH]c12`, the outcome in [1], in experiment [2], in experiment [5] and in [7] was inactive.

(Values after PubChem BioAssay (EPA / NIEHS).)
